# Measurements reported in ChEMBL document CHEMBL5308504, “Tm Shift (DSF) assay results for EUbOPEN Chemogenomics Library” (2023).
# Columns and labels:
# Details in all cases: Compound concentration 20.0 uM, Protein concentration 2.0 uM, Result type QC Liability
# [1] = biological target: Tyrosine-protein kinase ABL1 (Homo sapiens) (UniProt P00519)
# [2] = biological target: Cyclin-dependent kinase 2 (Homo sapiens) (UniProt P24941)
# [3] = biological target: Casein kinase I isoform delta (Homo sapiens) (UniProt P48730)
# Chain of Casein kinase I isoform delta (Homo sapiens) (P48730 whole entry, looked up, canonical isoform): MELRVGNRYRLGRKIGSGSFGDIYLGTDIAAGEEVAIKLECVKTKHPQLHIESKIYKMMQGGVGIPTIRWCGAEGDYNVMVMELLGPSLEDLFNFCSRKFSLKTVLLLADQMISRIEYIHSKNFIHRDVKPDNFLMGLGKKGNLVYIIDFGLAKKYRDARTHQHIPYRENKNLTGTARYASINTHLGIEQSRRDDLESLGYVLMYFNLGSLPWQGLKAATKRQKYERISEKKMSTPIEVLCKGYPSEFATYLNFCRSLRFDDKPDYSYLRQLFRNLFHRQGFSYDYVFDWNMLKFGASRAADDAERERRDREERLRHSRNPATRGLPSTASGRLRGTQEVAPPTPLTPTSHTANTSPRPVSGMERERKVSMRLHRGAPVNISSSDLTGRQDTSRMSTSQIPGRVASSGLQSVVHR
# [4] = biological target: Glycogen synthase kinase-3 beta (Homo sapiens) (UniProt P49841)
# Chain of Glycogen synthase kinase-3 beta (Homo sapiens) (P49841 whole entry, looked up): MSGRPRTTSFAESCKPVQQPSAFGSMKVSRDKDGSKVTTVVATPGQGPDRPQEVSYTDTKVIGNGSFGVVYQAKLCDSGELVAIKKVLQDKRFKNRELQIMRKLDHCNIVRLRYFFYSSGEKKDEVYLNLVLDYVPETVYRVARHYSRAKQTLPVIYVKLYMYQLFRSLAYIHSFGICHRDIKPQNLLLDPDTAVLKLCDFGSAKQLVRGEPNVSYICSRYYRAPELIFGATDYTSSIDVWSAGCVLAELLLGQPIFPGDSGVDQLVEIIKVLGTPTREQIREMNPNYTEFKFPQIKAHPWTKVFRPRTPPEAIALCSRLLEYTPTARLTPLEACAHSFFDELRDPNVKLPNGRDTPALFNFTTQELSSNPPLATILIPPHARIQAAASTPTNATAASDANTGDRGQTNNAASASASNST
# [5] = biological target: Mitogen-activated protein kinase 1 (Homo sapiens) (UniProt P28482)
# Chain of Mitogen-activated protein kinase 1 (Homo sapiens) (P28482 whole entry): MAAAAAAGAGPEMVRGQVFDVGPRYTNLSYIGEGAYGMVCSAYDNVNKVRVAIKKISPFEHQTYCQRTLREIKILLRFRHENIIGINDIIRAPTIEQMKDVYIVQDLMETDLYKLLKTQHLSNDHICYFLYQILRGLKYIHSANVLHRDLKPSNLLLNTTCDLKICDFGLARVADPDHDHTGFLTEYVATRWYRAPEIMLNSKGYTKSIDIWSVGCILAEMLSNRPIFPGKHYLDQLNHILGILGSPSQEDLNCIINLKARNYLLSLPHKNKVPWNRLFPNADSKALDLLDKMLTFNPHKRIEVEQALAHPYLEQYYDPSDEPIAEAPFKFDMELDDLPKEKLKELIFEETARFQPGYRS
# [6] = biological target: T1, Aurora kinase A (Homo sapiens) (UniProt O14965)
# T1 sequence (whole entry): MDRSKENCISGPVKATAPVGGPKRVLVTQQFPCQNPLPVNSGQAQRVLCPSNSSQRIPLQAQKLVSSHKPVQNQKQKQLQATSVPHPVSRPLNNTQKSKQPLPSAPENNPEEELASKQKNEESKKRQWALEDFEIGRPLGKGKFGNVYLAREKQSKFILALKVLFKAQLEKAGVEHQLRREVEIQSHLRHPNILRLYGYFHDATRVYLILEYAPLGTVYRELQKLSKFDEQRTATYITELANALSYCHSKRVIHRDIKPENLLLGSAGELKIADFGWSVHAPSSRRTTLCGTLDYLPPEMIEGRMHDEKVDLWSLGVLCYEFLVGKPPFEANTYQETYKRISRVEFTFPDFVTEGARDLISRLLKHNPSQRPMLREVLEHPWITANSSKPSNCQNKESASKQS
# Chain of Tyrosine-protein kinase ABL1 (Homo sapiens) (P00519 whole entry): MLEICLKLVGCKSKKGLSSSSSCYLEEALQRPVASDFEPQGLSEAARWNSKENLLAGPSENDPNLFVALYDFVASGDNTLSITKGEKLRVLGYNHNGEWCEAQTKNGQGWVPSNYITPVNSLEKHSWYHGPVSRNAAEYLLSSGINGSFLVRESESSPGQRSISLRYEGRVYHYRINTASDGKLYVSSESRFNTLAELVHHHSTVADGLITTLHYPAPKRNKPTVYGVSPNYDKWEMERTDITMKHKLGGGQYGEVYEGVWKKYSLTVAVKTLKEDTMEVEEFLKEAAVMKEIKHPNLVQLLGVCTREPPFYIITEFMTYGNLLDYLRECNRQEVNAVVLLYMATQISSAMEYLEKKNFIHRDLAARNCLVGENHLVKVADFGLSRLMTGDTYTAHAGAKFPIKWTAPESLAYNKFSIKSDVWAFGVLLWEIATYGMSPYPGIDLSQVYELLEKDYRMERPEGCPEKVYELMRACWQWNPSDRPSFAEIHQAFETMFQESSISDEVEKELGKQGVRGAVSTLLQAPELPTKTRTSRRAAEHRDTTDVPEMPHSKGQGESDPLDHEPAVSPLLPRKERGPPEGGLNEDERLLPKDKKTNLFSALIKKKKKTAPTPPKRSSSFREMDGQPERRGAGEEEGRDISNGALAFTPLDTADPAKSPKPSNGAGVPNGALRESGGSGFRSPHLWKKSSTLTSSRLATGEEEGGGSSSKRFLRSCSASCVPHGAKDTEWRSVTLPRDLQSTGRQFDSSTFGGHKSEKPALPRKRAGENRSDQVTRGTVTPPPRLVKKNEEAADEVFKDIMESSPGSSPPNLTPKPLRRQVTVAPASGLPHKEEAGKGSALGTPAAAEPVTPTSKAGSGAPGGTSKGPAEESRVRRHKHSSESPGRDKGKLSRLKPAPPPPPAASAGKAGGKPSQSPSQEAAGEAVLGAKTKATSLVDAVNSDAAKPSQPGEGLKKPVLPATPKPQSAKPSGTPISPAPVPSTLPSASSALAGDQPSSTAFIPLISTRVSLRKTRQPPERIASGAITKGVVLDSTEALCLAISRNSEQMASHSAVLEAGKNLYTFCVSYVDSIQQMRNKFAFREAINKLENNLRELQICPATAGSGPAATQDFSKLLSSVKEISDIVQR
SMILES,ΔTm [1] [°C],ΔTm [2] [°C],ΔTm [3] [°C],ΔTm [4] [°C],ΔTm [5] [°C],ΔTm [6] [°C]
COc1cc(C(N)=O)nc(-c2cccc(C#C[C@]3(O)CCN(C)C3=O)c2)c1,-0.11,1.02,-0.06,0.79,0.3,1.62
Cc1ccc(-n2nc(C(C)(C)C)cc2NC(=O)Nc2ccccc2F)cc1,1.53,1.51,2.52,-0.41,3.34,-1.69
CN(C)CCCN1c2ccccc2Sc2ccc(Cl)cc21,0.03,0.8,0.05,-0.47,0.34,-0.47
Cc1cc2c(ncn2C2(C)CN(C(=O)c3ccn(CC4CCN([C@H]5C=CCCCC5)CC4)c3)C2)c(N)n1,0.14,1.09,-0.14,-0.26,0.62,-1
Nc1nc(-c2nn(Cc3ccccc3F)c3ncccc23)ncc1C1CC1,0.84,0.56,0.44,-0.21,0.15,0.14
O=C(O)Cc1cc(I)c(Oc2ccc(O)c(I)c2)c(I)c1,-0.37,0.49,0.22,-0.68,-1.09,3.86
O=C(Nc1ccc(Cl)c(-c2ccccn2)c1)c1cccc(COc2ccc(Br)cc2CNCCO)c1,0.35,-0.21,0.55,-0.89,-0.69,-0.51
Fc1cccc(-n2cnc3c(NCc4nc5c(F)c(F)ccc5[nH]4)nc(N4CCOCC4)nc32)c1,1.99,0.74,3.88,1.83,0.22,0.74
CCN(C)S(=O)(=O)Nc1cccc(-c2ccc3c(NC(=O)C4CC4)n[nH]c3c2)c1,4.16,3.52,0.06,3.82,0.42,4.06
O=C(O)CCC/C=C\C[C@@H]1[C@@H](/C=C/[C@@H](O)COc2cccc(C(F)(F)F)c2)[C@H](O)C[C@@H]1O,0.54,0.59,0.07,0.65,-0.39,-0.25
O=C(CCCCCCc1ccccc1)c1ncc(-c2ccccn2)o1,0.19,0.75,0.19,-0.85,-0.04,-0.34
Cn1ncc(NC(=O)c2nc(-c3c(F)cccc3F)sc2N)c1N1CC[C@@H](N)[C@H](F)CC1,0.6,1.59,0.57,12.4,0.32,0.87
O=C(N[C@H](Cc1ccccc1)C(=O)O)c1cccc(OCc2cccnc2)c1,0.31,1.19,-0.02,0.45,0.21,-0.05
CCNc1ccc(-c2nn(-c3ccccc3C)c3c2C(C)Cc2nc(NC(=O)OC)sc2-3)cn1 (centres undefined),0.34,0.64,0.19,-0.97,-0.13,1.08
O=C(N[C@H]1CCC[C@H](CO)C1)C1CCN(c2nc3cc(Cl)c(-c4ccc(Cl)cc4)cc3o2)CC1,1.38,-3.19,-6.76,1.1,-10.4,-2.13
Cc1c(CN2CCC3(CC2)CN(c2ncnc4sc(CC(F)(F)F)cc24)C3)ccc2c1cc(C#N)n2CC(N)=O,0.27,-0.01,0.92,0.64,0.12,0.16
CCN1CCN(Cc2ccc(C(=O)Nc3ccc(C)c(Oc4ccc5c(c4)CC(=O)N5)c3)cc2C(F)(F)F)CC1,12.9,0.01,0.95,0.8,0.26,-1.25
CCCCc1c(-c2ccccc2)nc(N)nc1-c1ccc(OCc2ccccc2)c(F)c1F,-0.08,-0.31,-3.97,-3.51,0,-1.37
O=C(O)CCCN1CCC[C@H]1COc1ccc(Oc2ccc(Cl)cc2)cc1,0.14,0.25,-0.11,-0.15,-0.08,-0.43
